From PubChem BioAssay (NCATS) come the findings set out here.

Inconclusive results are not listed. Unmarked numbers belong to inactive results. Activity calls are given as the source filed them. Calls come from the whole dose curve; as a rule, active = well fitted cell-killing curve with a large enough effect; inconclusive = small, poorly fitted or top-dose-only effect; inactive = flat fitted curve, though single readings scatter.
% is set by controls: 0 for no effect and ±100 for the full control effect; potency is the fitted concentration of half-maximal effect.

This assay in a line: Cell Viability - LYMP1-003 - Assay at 40 hr (AID 964). Note: nearly all actives have a fitted effect of over 60% in size. The settings on record: LYMP1-003 lymphoblastoid viability; series mostly up to 92.2 µM; activity change, negative = cytotoxic: at the top concentration. An outline of the steps: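 Cells were seeded at 2500 per well and incubated 5 hr at 37 C. Compounds were added across a concentration series and left 40 hr at 37 C. CellTiter-Glo was added for 30 min at room temperature before luminescence reading.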
On to `CC(C)CCON=O`, for which the “activity change, negative = cytotoxic” value was -6.78%.
The same measure, in the same setting: the same measure for `NNC(N)=O`: -2.55%; for `O=[N+]([O-])c1ccccc1`: -14.8%.
Regarding `ClCC1CO1` (stereo not drawn), the “activity change, negative = cytotoxic” value was 1.65%.
`O=Cc1ccco1`: the “activity change, negative = cytotoxic” value is -4.43%.
`C[C@H]1CC[C@@H]2[C@@H](C)[C@H]3[C@H](C[C@H]4[C@@H]5CC=C6CC(O[C@@H]7O[C@H](CO)[C@H](O)[C@H](O[C@@H]8O[C@H](CO)[C@@H](O)[C@H](O)[C@H]8O)[C@H]7O[C@H]7O[C@@H](C)[C@H](O)[C@@H](O)[C@H]7O)CC[C@]6(C)[C@H]5CC[C@]34C)N2C1` (stereo partly drawn): the Potency was 39.8 µM (active).
For `ClC(Cl)(Cl)Cl`, the Potency result is “inactive”.
With `[O]=[Cd]`, the “activity change, negative = cytotoxic” value was -2.55%.
Take `O=C/C=C/c1ccccc1`: the Potency result is “inactive”.
With `C[C@H]1CCC[C@H](O)CCCCCc2cc(O)cc(O)c2C(=O)O1`, the “activity change, negative = cytotoxic” value was -2.12%.
Same read-out and setting: the same measure for `O=CC=O`: -13.7%.
Regarding `O=C(O)C(Cl)(Cl)Cl`, the Potency result was “inactive”.
Take `O=C1C=CC(=O)C=C1`: the “activity change, negative = cytotoxic” value was -17.8%.
